Measured values published in PubChem BioAssay (Tox21).
Inconclusive results are not listed. Where a call stands in place of a potency, no number is given. The source made the active and inactive calls. Calls come from the whole dose curve; as a rule, active = well fitted cell-killing curve with a large enough effect in the repeat runs; inconclusive = weak or mixed curves, or effect the other way; inactive = flat fitted curve, though single readings scatter.
Potency is the fitted concentration of half-maximal effect.

Test: cAMP Responsive Elements (CRE) small molecule agonists, cell-based qHTS assay: qHTS cell viability counter screen (AID 2060914);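 note: viability read after 3 h of compound exposure; nearly all actives have a fitted effect of over 50% in size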
Conditions: CRE-bla HEK293T viability, CellTiter-Glo luminescence, 5 h; series mostly up to 92.4 µM
Text: National Center for Advancing Translational Sciences [NCATS]
Division of Preclinical Innovation [DPI]
U.S. Environmental Protection Agency [EPA]
National Institutes of Environmental Health Sciences [NIEHS]
National Toxicology Program [NTP]
U.S. Food and Drug Administration [FDA]
CREB (cyclic-AMP Responsive Element Binding Protein) is a cellular transcription factor. It binds to certain DNA sequences called cAMP Responsive Elements (CRE) and regulates the transcription of the genes. […] This cell line can be used to find agonists/antagonists of the cyclic AMP signaling pathway. The activation of the report gene under culture conditions can be detected by fluorescence intensity. This cell line has been used to screen the Tox21 10K compound library to identify agonists that induce oxidative stress. The cytotoxicity of the Tox21 compound library against the CRE-bla cell line was tested in parallel by measuring the cell viability using CellTiter-Glo assay (Promega, Madison, WI) in the same wells.
Tox21 Assay Protocol Summary:
CRE-bla Hek 293T cells were suspended in assay medium (DMEM containing 10% dialyzed FBS, 0.1 mM NEAA, 1 mM sodium pyruvate and 25 mM HEPES) and dispensed at 2,000 cells/5 uL /well into 1536-well black wall/clear bottom plates using a Multidrop Combi (ThermoFisher Scientific, Waltham, MA) dispenser. After the assay plates were incubated at 37 C/5% CO2 for 18 hrs, 23 nL of compounds dissolved in DMSO, positive controls or DMSO only was transferred to the assay plate by a pintool workstation (Kalypsys, San Diego, CA). After the plates were incubated at 37 C/5% CO2 for 3 hrs, 1 uL of LiveBLAzer B/G FRET substrate (Invitrogen, Carlsbad, CA) was added to each well using Bioraptr Flying Reagent Dispenser (FRD, Aurora Discovery, San Diego, CA). The plates were incubated at room temperature for 2 h, then fluorescence intensities were measured using an Envision plate reader (PerkinElmer, Shelton, CT) at Excitation 405nm, Emission 460nm and 530nm. The % activity was determined from the ratio of 460nm/530nm. For cell viability readout that measures cytotoxicity, 4 uL /well of CellTiter-Glo reagent was added into the assay plates using Bioraptr FRD. After 30 min incubation at room temperature, the luminescence intensity in the assay plates was measured using a ViewLux (PerkinElmer, Shelton, CT) plate reader.
For CCOC(=O)C(SP(=S)(OC)OC)c1ccccc1 (stereo not given), the Potency was “inactive”. With O=[N+]([O-])c1cccc(CCl)c1 the Potency was “inactive”. With CN(C)NC(=O)CCC(=O)O the Potency was “inactive”. For CC1(C)C(C=C(Cl)Cl)C1C(=O)OC(C#N)c1cccc(Oc2ccccc2)c1 (stereo not given), the Potency was “inactive”. In the case of CCCCCCCCCC(CC)c1ccc(S(=O)(=O)O)cc1 (stereo not given), the Potency is reported as “inactive”. With Clc1cnc(Oc2ccc(Oc3ncc(Cl)cc3Cl)cc2)c(Cl)c1 the Potency was “inactive”. With CCCCC(CC)COC(=O)c1ccc(C(=O)OCC(CC)CCCC)c(C(=O)OCC(CC)CCCC)c1 (stereo not given) the Potency was “inactive”. For c1ccc2c(c1)-c1cccc3cccc-2c13, the Potency was “inactive”. With CN1C(=O)[C@@H](NC(=O)c2cc3ccccc3[nH]2)N=C(c2ccccc2)c2ccccc21 the Potency was “inactive”. For CCOP(=O)(OCC)Oc1ccc([N+](=O)[O-])cc1, the Potency was “inactive”. In the case of O=c1[nH]c(=O)n(Cl)c(=O)n1Cl, the Potency is reported as “inactive”. In the case of CCc1cnc(C2=NC(C)(C(C)C)C(=O)N2)c(C(=O)O)c1 (stereo not given), the Potency is reported as “inactive”. For C=CC(=O)OCCCCO, the Potency was “inactive”. For N#C/C=C/c1ccccc1, the Potency was “inactive”. For CCCCn1cc[n+](C)c1, the Potency was “inactive”. With CON(C)C(=O)Nc1ccc(Cl)cc1 the Potency was “inactive”. For CCC(Cl)[N+](=O)[O-] (stereo not given), the Potency was “inactive”. With CCC(=O)OC1(c2ccccc2)CCN(C)CC1 the Potency was “inactive”. In the case of CC1=C(C(=O)Nc2ccccc2)SCCO1, the Potency is reported as “inactive”. In the case of CC[C@H]1C[C@H]2[C@@H]3CCC4=CC(=O)CC[C@@H]4[C@H]3CC[C@]2(C)[C@H]1O, the Potency is reported as “inactive”. In the case of c1ccc(P(c2ccccc2)c2ccccc2)cc1, the Potency is reported as “inactive”. With [O-][Cl+]O the Potency was “inactive”. In the case of CC(=O)[O][Sn]([c]1ccccc1)([c]1ccccc1)[c]1ccccc1, the Potency is reported as 30.6 µM (active). For CCC(C)(NC(=O)c1cc(Cl)c(C)c(Cl)c1)C(=O)CCl (stereo not given), the Potency was “inactive”. For COC(N)=O, the Potency was “inactive”. In the case of C=C(Cl)CSC(=S)N(CC)CC, the Potency is reported as “inactive”. For c1ccc(N=Nc2ccccc2)cc1, the Potency was “inactive”. In the case of Cc1nc(N)nc(N)n1, the Potency is reported as “inactive”. In the case of [Cl][Sn]([Cl])([Cl])[Cl], the Potency is reported as “inactive”. With CCCCCC[N+](=O)[O-] the Potency was “inactive”. With O=C1CC(=O)NC(=O)N1 the Potency was “inactive”. In the case of C=C(C)C(=O)OCC1CO1 (stereo not given), the Potency is reported as “inactive”. With O=C/C(Cl)=C(/Cl)C(=O)O the Potency was “inactive”. In the case of NC(=O)CCl, the Potency is reported as “inactive”. With CC(O)CN(CC(C)O)CC(C)O (stereo not given) the Potency was “inactive”. In the case of Nc1ccc(-c2ccc(N)cc2)cc1, the Potency is reported as “inactive”. For COP(=O)(O)OC, the Potency was “inactive”. In the case of C[N+](C)(C)CC1CO1 (stereo not given), the Potency is reported as “inactive”. With C#CC1(O)CCCCC1 the Potency was “inactive”. With O=C(CCl)Nc1ccccc1 the Potency was “inactive”.
